From PubChem BioAssay AID1117263 (The Scripps Research Institute Molecular Screening Center, 2014)
In all, about 2,300 compounds went through this assay and about 300 (13%) were called active.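 How the source made its calls: active means mean inhibition of the replicates above the hit cutoff set in the primary screen (cut at about 17% in these data); inactive means the rest.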 Only a sample is shown.

biological target: Sialate O-acetylesterase (Homo sapiens) (UniProt Q9HAT2); test: human SIAE inhibitors, retest, confirmation, biochemical, fluorescence polarization, FP-Rh probe, triplicate (AID 1117263); conditions: SIAE FP-Rh activity-based probe, at 9.66 µM, active compounds read high;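 further: 0% = SIAE with DMSO and probe and 100% = probe without SIAE; inhibitors lower polarization as more probe stays unbound to SIAE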
Sequence (Q9HAT2 whole entry, looked up): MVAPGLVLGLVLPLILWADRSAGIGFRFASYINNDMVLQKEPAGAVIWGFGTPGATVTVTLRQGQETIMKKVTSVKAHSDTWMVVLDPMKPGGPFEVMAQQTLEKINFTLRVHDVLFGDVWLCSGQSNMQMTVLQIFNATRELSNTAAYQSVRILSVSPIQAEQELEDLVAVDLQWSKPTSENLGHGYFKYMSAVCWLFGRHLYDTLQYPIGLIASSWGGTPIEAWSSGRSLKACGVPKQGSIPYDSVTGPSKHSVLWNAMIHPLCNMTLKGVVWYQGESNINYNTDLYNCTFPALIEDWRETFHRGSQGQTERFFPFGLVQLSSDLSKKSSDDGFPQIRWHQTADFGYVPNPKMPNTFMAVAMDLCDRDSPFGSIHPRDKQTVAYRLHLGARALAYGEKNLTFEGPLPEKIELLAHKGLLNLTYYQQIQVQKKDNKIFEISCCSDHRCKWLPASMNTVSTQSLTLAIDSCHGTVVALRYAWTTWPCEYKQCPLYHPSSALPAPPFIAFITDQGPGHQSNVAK

inhibition, active:
COc1cc(C(=O)Nn2c(O)c(C3=c4ccccc4=NC3=O)sc2=S)ccc1O 34.8%, CN(Cc1ccc(C(F)(F)F)cc1)C(=O)[C@H]1O[C@@H](n2cnc3c(N)ncnc32)[C@H](O)[C@@H]1O 68.3%

inhibition, inactive:
Cc1nc2cc(NCc3cccs3)ccc2n1C -2.47%, COc1ccccc1/C=C/C=N/NC(=O)CN1CCN(Cc2ccccc2)CC1 -1.91%, Cc1ccc(/C=N/NC(=O)c2cc3ccccc3cc2O)o1 3.65%, CCn1c(SC)nc(O)c(C(c2ccc(OC)c(O)c2)c2c(O)nc(SC)n(CC)c2=O)c1=O -4.61%, CCOC(=O)C1=C(c2ccccc2)O/C(=C(/C(=O)OC)C(F)(F)F)S1 -7.25%, Cc1cccc(C)c1NC(=O)CN(C)C(=O)CCC(=O)c1ccccc1 -0.52%, CC(C)=CCCC1(C)C=Cc2c(ccc3c2[nH]c2cc(O)c(C)cc23)O1 (stereo unspecified) 2.11%, Cn1c(NN)nc2sc3c(c2c1=O)CCC3 11.8%, COc1ccc(-c2csc(Nc3ccc(O)cc3)n2)cc1 2.15%, O=C(NC(=S)Nc1ccc(NC(=O)c2cccs2)cc1)c1ccc([N+](=O)[O-])cc1 15.2%, CCOc1ccc(NC(=O)C/C(C)=N/NC(=O)Cc2cccs2)cc1 4.73%, COc1ccc(NC(=O)/C(N=Nc2cccc(S(=O)(=O)Nc3ccc(SC(F)F)cc3)c2)=C(\C)O)cc1 -11.2%, Cc1cc2ccccc2n1CCNC(=O)COc1ccc2ccccc2c1 9.71%, CC(C)c1cc(N=O)cc(C(C)C)c1O -26.2%, Cc1cc2ccccn2c1C(=O)c1cccc(F)c1 -0.9%, O=C(N/N=C/c1sc(N2CCCCC2)nc1-c1cccs1)c1cccnc1 16.6%, C/C=C/c1ccc(OCC(=O)OCC(=O)Nc2c(C)nn(-c3ccccc3)c2C)c(OC)c1 3.24%, CNS(=O)(=O)c1ccc2c(c1)[nH]c(=S)n2C 8.04%, Cc1ccc(N=C2NC(=O)/C(=C/C=C/c3ccco3)S2)cc1C -34.3%, COCCOC(=O)c1sc(=S)n(CCOC)c1N 9.71%, COc1cc(/C=N\Nc2nc(-c3cccs3)c(NC(C)=O)s2)ccc1O 13.2%, C[C@@H]1O[C@@H](OC[C@H]2O[C@@H](Oc3c(-c4ccc(O)cc4)oc4cc(O)cc(O)c4c3=O)[C@H](O)[C@@H](O)[C@@H]2O)[C@H](O)[C@H](O)[C@H]1O 6.07%, CC(=O)Nc1ccc(Nc2cc(C)nc(Nc3ccc(NC(C)=O)cc3)n2)cc1 4.83%, CCOC(=O)C1=C(C)N=C2c3ccccc3C(=O)C2C1c1ccc(Br)cc1 (stereo unspecified) 7.01%
